Screening results from PubChem.
EP2 antag: human EP2 receptor antagonists, primary screen, TR-FRET cAMP, C6 glioma cells; inhibition, % at 25 µM; C6 glioma cells expressing human EP2; cells stimulated with saturating PGE2; hit rate 0.52% among 260,000; AID 1422, 2008;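 active = percent inhibition above 40 after rounding to a whole number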;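 note: rat C6 glioma host cells with rolipram phosphodiesterase inhibitor present; the protocol text gives 20 µM as final concentration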
Arbovirus anti: antivirals against arbovirus infection, primary screen, cell-based, full library, 10K replicate subset | arbovirus infection cell-based antiviral screen | inhibition, % at 10 µM | hit rate 0.37% among 200,000 | AID 1251, 2008; in the data active = inhibition above about 30%
p97 inhibitor: inhibitors of human p97 ATPase, primary screen, biochemical; Transitional endoplasmic reticulum ATPase (Homo sapiens), P55072; recombinant p97 ATPase, Kinase-Glo ATP luminescence, 3 h; inhibition, % at 8 µM; hit rate 0.42% among 220,000; AID 1481, 2009; in the data active = inhibition above about 15%;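 note: 0% = DMSO vehicle and 100% = wells lacking enzyme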
Target sequence (P55072 whole entry, looked up): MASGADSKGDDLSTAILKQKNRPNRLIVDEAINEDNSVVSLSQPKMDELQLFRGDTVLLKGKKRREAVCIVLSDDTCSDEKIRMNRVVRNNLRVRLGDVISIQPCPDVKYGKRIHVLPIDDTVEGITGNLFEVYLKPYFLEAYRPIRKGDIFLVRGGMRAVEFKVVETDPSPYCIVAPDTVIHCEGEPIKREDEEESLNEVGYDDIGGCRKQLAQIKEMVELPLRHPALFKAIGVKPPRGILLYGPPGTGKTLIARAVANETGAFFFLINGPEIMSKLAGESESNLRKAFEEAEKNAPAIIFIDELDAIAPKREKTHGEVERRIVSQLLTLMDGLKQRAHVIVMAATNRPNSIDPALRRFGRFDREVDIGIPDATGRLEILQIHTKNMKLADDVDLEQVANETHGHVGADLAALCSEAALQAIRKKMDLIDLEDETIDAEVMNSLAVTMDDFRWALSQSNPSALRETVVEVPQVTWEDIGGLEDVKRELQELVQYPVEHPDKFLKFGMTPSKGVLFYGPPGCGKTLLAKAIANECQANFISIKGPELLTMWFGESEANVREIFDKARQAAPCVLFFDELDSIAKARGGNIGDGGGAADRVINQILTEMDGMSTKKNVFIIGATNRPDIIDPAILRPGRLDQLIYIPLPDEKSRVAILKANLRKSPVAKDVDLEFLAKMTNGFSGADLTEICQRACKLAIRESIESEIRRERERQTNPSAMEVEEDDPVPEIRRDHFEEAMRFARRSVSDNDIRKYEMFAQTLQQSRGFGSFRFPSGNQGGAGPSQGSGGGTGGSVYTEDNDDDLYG
EP2 modulator: EP2 receptor modulators, cAMP readout, primary screen, cell-based, HTRF cAMP, PGE2 stimulation. Prostaglandin E2 receptor EP2 subtype (Homo sapiens), P43116. EP2-expressing cells, cAMP HTRF FRET, PGE2 co-stimulation. induction, % at 25 µM. hit rate 0.83% among 260,000. AID 940, 2007;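 active = compounds whose cAMP rise, as percent of the full-agonist control response, exceeds 60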;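 note: rat C6 glioma line stably carrying human EP2 under a CMV promoter; the protocol text gives 20 µM as final concentration; 100% = response of wells given 1 µM PGE2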
Hck-Nef inh: inhibitors of Nef-activated human Hck kinase, primary screen, biochemical, Z-Lyte FRET, 384-well, Hck-YEEI; Tyrosine-protein kinase HCK (Homo sapiens), P08631; Recombinant Hck-YEEI plus Nef, Z-Lyte FRET kinase assay; inhibition, % at 20 µM; hit rate 0.68% among 220,000;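 active = Hck-Nef kinase inhibition above about 50%, limit read from the data; inactive = inhibition below that limit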;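 note: 0% = DMSO with Hck plus Nef and 100% = Hck alone without Nef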
Hck-Nef confirm: retest of Hck:Nef kinase inhibitor hits, confirmation, biochemical, Z-Lyte FRET, 384-well, p-Tyr peptide counterscreen. shares compounds with Hck-Nef inh. Recombinant Hck-YEEI:Nef, Z-Lyte FRET kinase assay. calls only at 10 µM. hit rate 28% among 1,300;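 active = average inhibition of at least 50%, with Z-scores no higher than 3 in both the phospho-tyrosine peptide and fluorescence counterscreens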
An asterisk follows results filed as active; i = inactive; . = no result given; + = active, no number. Most compounds without a hit are left out; they make up all but 2.4% or so of the library.

SMILES | EP2 antag | Arbovirus anti | p97 inhibitor | EP2 modulator | Hck-Nef inh | Hck-Nef confirm
Cc1ccc2nc(N3C(=O)C(O)=C(C(=O)c4ccco4)C3c3ccco3)sc2c1 (stereo unspecified) | 35 | . | . | 12 | . | .
Brc1ccc(C2C3=C(Nc4ncnn42)c2ccccc2OC3c2ccncc2)cc1 (stereo unspecified) | 8 | -16 | -2 | -7 | 73* | +
CCOC(=O)c1c(-c2ccc(C)cc2)csc1NC(=O)C1CC=CCC1C(=O)O (stereo unspecified) | . | 35* | -3 | 39 | 0 | .
Cc1ccc(-c2cc(-c3ccco3)c(C#N)c(=O)[nH]2)cc1 | 4 | . | 14 | 24 | 42 | .
Cc1ccc(-c2cc(-c3ccccc3)c3c(N)c(S(C)(=O)=O)sc3n2)cc1 | 6 | 21 | 1 | 21 | 2 | .
CCCn1c(SCC(=O)Nc2ccc(C)c(Cl)c2)nnc1-c1ccncc1 | 5 | . | . | -49 | . | .
Cc1cccc(Nc2sc(C(=O)c3cc4cc(Cl)ccc4o3)c(N)c2C#N)c1 | 6 | . | 0 | 18 | 56* | i
CCCC(c1nnnn1C1CCCC1)N(Cc1cc2cc(OCC)ccc2[nH]c1=O)C1CCCC1 (stereo unspecified) | 10 | . | . | 31 | . | .
COc1ccc(NC(=S)NCCc2ccc(Cl)cc2)c(OC)c1 | 58* | 4 | 1 | -40 | 0 | .
Cc1cc(-c2cc(N)c(=O)n(CC(=O)NCc3ccc(F)cc3)n2)c(C)o1 | 3 | . | . | -56 | . | .
C#Cc1cccc(NCc2cc3c(C)nn(-c4ccccc4)c3[nH]c2=O)c1 | 17 | . | . | -86 | . | .
CCOC(=O)CNC(=O)CSc1nc2c(C)cc(C)cc2cc1CC | 9 | . | . | 48 | . | .
COCc1[nH][nH]c(=O)c1C=Nc1ccc(Oc2ccccc2)cc1 | 20 | -9 | 0 | -20 | 91* | +
CCN(CC)c1ccc(/C=N/N2CCN(Cc3ccccc3)CC2)cc1 | 9 | 9 | -4 | 7 | 57* | i
COc1ccccc1NC(=O)CSc1nnc(Cc2ccccc2)n1C | 6 | . | . | -29 | . | .
CN(C)c1ccc(NC(=O)Cn2nc(-c3cccs3)cc(N)c2=O)cc1 | 9 | . | . | -26 | . | .
CCOCCCNc1nc2c(c(=O)[nH]c(=O)n2C)n1Cc1ccccc1 | 3 | . | . | 1 | . | .
S=c1[nH]nc(-c2cc(-c3ccccc3)n[nH]2)n1/N=C/c1c(Cl)cccc1Cl | 11 | . | -1 | 43 | 72* | +
CCc1nnc(NC(=O)CSc2nc3cc(C)ccc3cc2CC)s1 | 13 | . | . | 19 | . | .
COc1ccccc1CNC(=O)/C=C/c1ccc(Br)o1 | 6 | 1 | -1 | -55 | 91* | +
Cc1cc(=O)oc2c(CN3CCCCC3)c(O)c(Cl)cc12 | 7 | -4 | -5 | -3 | 125* | .
N=C1/C(=C/c2ccc(-c3cccc(C(=O)O)c3)o2)C(=O)N=C2SC=C(c3ccccc3)N12 | 17 | 42* | 13 | -53 | 91* | +
O=c1cc(-c2ccc([N+](=O)[O-])cc2)c2ccc(O)cc2o1 | 7 | 6 | 4 | 2 | 7 | .
COC(=O)c1ccccc1Nc1ccccc1 | 9 | -3 | 3 | 64* | 2 | .
CC1=NNC(=O)/C1=C\c1cn(-c2ccccc2)nc1-c1cccs1 | 19 | -32 | -1 | 2 | 99* | +
SMILES | EP2 antag | Arbovirus anti | p97 inhibitor | EP2 modulator | Hck-Nef inh | Hck-Nef confirm
Cc1cc(C(=O)COC(=O)c2cc(O)c3ccccc3c2O)c(C)n1CC1CCCO1 (stereo unspecified) | 16 | 0 | 6 | -27 | 93* | i
COc1ccc2cc3c(N)nn(C(=O)Cc4ccccc4OC)c3nc2c1 | 13 | -6 | -12 | 0 | 15 | .
O=C(NCCC1=CCCCC1)c1cc(-c2ccccn2)nc2ccccc12 | 6 | -5 | 6 | 5 | 60* | i
COc1ccc(NC(=S)NCCc2c[nH]c3ccc(OC)cc23)c(OC)c1 | 6 | 2 | 3 | -81 | 1 | .
O=C(/C=C/c1ccco1)NC(=S)Nc1ccccc1O | 7 | -13 | -1 | -70 | 54* | +
O=C(c1cccc(F)c1)N1CCC(Cn2nc(-c3ccccc3)ccc2=O)CC1 | . | . | . | -24 | . | .
C/C(=N\NC(=O)c1ccc(OC2OCCOC2Oc2ccc(C(=O)N/N=C(\C)c3ccncc3)cc2)cc1)c1ccncc1 (stereo unspecified) | 8 | . | 10 | 13 | 61* | i
CC1CCN(C(=O)CSc2nnc3n(CC(=O)N4C(C)CCCC4C)c4ccccc4n23)CC1 (stereo unspecified) | 6 | . | . | -8 | . | .
COc1cc(/C=C2\SC(=N)N(c3ccc(F)cc3)C2=O)ccc1O | 10 | 5 | 2 | -29 | 77* | i
Cc1ccc(-c2nnc(NCc3nc4ccccc4[nH]3)c3ccccc23)cc1S(=O)(=O)N(C)C | 2 | -6 | 10 | -1 | 5 | .
O=C(Nc1ccc(Cl)cc1)C1CCC(=O)N1Cc1ccccc1Cl (stereo unspecified) | 15 | 8 | -1 | 5 | 0 | .
NS(=O)(=O)c1ccc(NC(=O)/C=C/c2cn(-c3ccccc3)nc2-c2cccc(Cl)c2)cc1 | 3 | 1 | 3 | 16 | 90* | i
O=C(Oc1ccc(Nc2ncnc3ccccc23)cc1)c1cccnc1 | 9 | -17 | 2 | -59 | 85* | +
CC1=CC(C)[C@H](/C=N/n2c(=O)[nH]c3c([nH]c4ccc(Br)cc43)c2=O)C(C)C1 (stereo partly specified) | 6 | -22 | 4 | -10 | 61* | i
CCC(C)(C)n1nnnc1C(c1cc2ccc(C)cc2[nH]c1=O)N1CCCc2ccccc21 (stereo unspecified) | 9 | . | . | 35 | . | .
COc1cc(C2C3=C(CCCC3=O)N(C)C3=C2C(=O)CCC3)ccc1OCc1ccccc1 | 9 | . | . | 23 | . | .
COc1ccc(OC)c(NC(=O)CSc2nnc(-c3cccnc3)n2-c2cccc(Cl)c2)c1 | 9 | . | . | -18 | . | .
COc1ccc(CN2CCc3c(nc(N4CCCCC4)[nH]c3=O)C2)cc1 | . | . | . | -25 | . | .
CC(=O)Oc1ccc2c(C)cc(=O)oc2c1 | 13 | 8 | -2 | 0 | 86* | i
CC(=O)OCC1=C(C(=O)O)N2C(=O)C(NC(=O)c3ccc(COc4c(C)cccc4Cl)o3)C2SC1 (stereo unspecified) | 8 | -5 | 3 | 12 | 77* | i
COc1ccc2c(c1)c1nc3ccccc3nc1n2Cc1ccc(OC)c(OC)c1 | 4 | 33* | -2 | 0 | 3 | .
CNC(=O)CSc1nc(-c2ccccc2)c(-c2ccccc2)o1 | 3 | -8 | -4 | 25 | 21 | .
